This is an account of results in PubChem BioAssay (NCI).

The panel holds about 83,000 compounds, 20% with a hit somewhere; the sample as a whole holds those more often.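 Step 1: grow cells in 96-well plates. Step 2: add test compound at a single concentration. Step 3: incubate 48 h. Step 4: record percent growth.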 Values without a mark were called inactive. Calls of active or inactive are those of the source. How the source made its calls: active means growth percent below 10; inactive means the rest.

Test systems include HCT-15 colon; HT29 colon; SNB-75 CNS; SNB-19 CNS; U251 CNS; PC-3 prostate; SK-MEL-5 melanoma; UACC-62 melanoma; LOX IMVI melanoma; SK-MEL-28 melanoma.
Assay in all cases: NCI-60 one-dose screen, 48 h (100 = growth as untreated, 0 = no growth, -100 = all killed)
Common to all, as to details: 10 µM unless noted

With `C#Cc1cccc(Nc2nc3ccc([N+](=O)[O-])cc3nc2Nc2cccc(C#C)c2)c1`, the growth with HCT-15 colon is -69.4% (active); in the experiment on HT29 colon, -75.9% (active); in the experiment on SNB-75 CNS, -91.9% (active); in the experiment with SNB-19 CNS it was -19.2% (active); with U251 CNS, -91.1% (active); in the experiment on PC-3 prostate, -41.9% (active). The growth was -88.9% (active) in the experiment on SK-MEL-5 melanoma, -39.3% (active) in the experiment on UACC-62 melanoma, -93.2% (active) with LOX IMVI melanoma and -69.4% (active) with SK-MEL-28 melanoma.
As for `C=C1C(=O)O[C@H]2[C@H]1CC/C(COC(=O)NCc1ccc(Cn3c(=O)sn(-c4ccc(OC)cc4)c3=O)cc1)=C\CC[C@@]1(C)O[C@@H]21`, the growth with HCT-15 colon is 4.27% (active); with HT29 colon, -15.5% (active); in the experiment with SNB-75 CNS it was 96%; in the experiment on SNB-19 CNS it was 94.8%; in the experiment with U251 CNS it was 77.7%; in the experiment on PC-3 prostate, 70.3%. Also, the growth was 97.9% in the experiment with SK-MEL-5 melanoma, 60.7% with UACC-62 melanoma, 25% in the experiment on LOX IMVI melanoma and 71% in the experiment with SK-MEL-28 melanoma.
As to `COc1ccc(C(c2cc(OC)c(OC)c(OC)c2)N2CCN(Cc3ccccc3)CC2)cc1` (stereo not given), the growth in the experiment on HCT-15 colon is 47.6%; in the experiment on HT29 colon it was 28.3%; in the experiment with SNB-75 CNS, 92.4%; in the experiment with SNB-19 CNS, 70%; with U251 CNS, 62.8%; in the experiment with PC-3 prostate, 59.3%. Moreover, the growth in the experiment on SK-MEL-5 melanoma is 52.6%; with UACC-62 melanoma, 49.4%; with LOX IMVI melanoma, 67%; in the experiment with SK-MEL-28 melanoma, 78.3%.
For `c1ccc(CCc2ccccc2-c2cc(-c3ccccc3)on2)cc1`, the growth in the experiment with HCT-15 colon is 83.6%; with HT29 colon, 68.2%; in the experiment on SNB-75 CNS it was 80.5%; in the experiment on SNB-19 CNS it was 90.3%; with U251 CNS it was 95.3%; with PC-3 prostate it was 89.1%. The growth in the experiment with SK-MEL-5 melanoma was 78.9%; in the experiment with UACC-62 melanoma, 71.1%; in the experiment on LOX IMVI melanoma, 92.2%; in the experiment with SK-MEL-28 melanoma it was 93.9%.
For the molecule `COc1cc(-c2cc(-c3ccc(Nc4ncnc5cc(Cl)ccc45)cc3)nc(N3CCN(C)CC3)n2)cc(OC)c1OC`, the growth with HCT-15 colon is 64.4%; with HT29 colon it was 81.7%; with SNB-75 CNS, 49.5%; in the experiment on SNB-19 CNS it was 102%; with U251 CNS, 106%; in the experiment with PC-3 prostate, 82.2%. Also, the growth in the experiment with SK-MEL-5 melanoma was 74.5%; in the experiment on UACC-62 melanoma it was 97%; in the experiment on LOX IMVI melanoma, 86.2%; in the experiment with SK-MEL-28 melanoma, 86.6%.
Regarding `CN1CCN(C(=O)c2cc(-c3ccc4ncnc(N5CCc6cc(F)c(Cl)cc65)c4c3)cnc2N)CC1`, the growth in the experiment with HCT-15 colon is 5.57% (active); with HT29 colon, 13.6%; with SNB-75 CNS, -35.3% (active); in the experiment on SNB-19 CNS, 13%; in the experiment with U251 CNS it was 15.4%; in the experiment on PC-3 prostate, 1.89% (active). Further, the growth with SK-MEL-5 melanoma was -97.1% (active); in the experiment on UACC-62 melanoma, -52.1% (active); in the experiment on LOX IMVI melanoma it was -41.4% (active); with SK-MEL-28 melanoma it was -0.0571% (active).
On to `COc1ccc(Nc2ncc(C(N)=O)c(NCCCNC(=O)C3CCC3)n2)cc1`, for which the growth in the experiment on HCT-15 colon was 82.1%; with HT29 colon it was 70.7%; with SNB-75 CNS, 49.7%; in the experiment with SNB-19 CNS, 75.5%; in the experiment on U251 CNS, 56.3%; in the experiment on PC-3 prostate it was 62.8%. The growth was 88.3% in the experiment with SK-MEL-5 melanoma, 77.8% in the experiment with UACC-62 melanoma, 73.1% in the experiment on LOX IMVI melanoma and 94.2% in the experiment on SK-MEL-28 melanoma.
`COc1ccc(C2CC(c3ccc(Nc4nc(Nc5ccc(F)cc5)nc(Nc5ccc(F)cc5)n4)cc3)=NN2C(C)=O)cc1` (stereo not given): the growth with HCT-15 colon is 94.4%; in the experiment with HT29 colon it was 100%; in the experiment with SNB-75 CNS, 101%; in the experiment with SNB-19 CNS, 85.2%; in the experiment with U251 CNS, 84.5%; in the experiment on PC-3 prostate, 68.8%. Also, the growth in the experiment with SK-MEL-5 melanoma is 71.6%; in the experiment on UACC-62 melanoma it was 103%; in the experiment with LOX IMVI melanoma, 103%; in the experiment on SK-MEL-28 melanoma it was 110%.
On to `O=C(CCCCCCCCC(=O)N/N=C\c1cc(Cl)ccc1O)N/N=C\c1cc(Cl)ccc1O`, for which the growth in the experiment on HCT-15 colon is 15.6%; in the experiment on HT29 colon, 58.9%; with SNB-75 CNS, 55.6%; in the experiment on SNB-19 CNS it was 34.8%; in the experiment with U251 CNS it was 29.5%; with PC-3 prostate, 26.6%. Further, the growth in the experiment with SK-MEL-5 melanoma is -37.9% (active); in the experiment with UACC-62 melanoma, 0.989% (active); with LOX IMVI melanoma, 14.1%; with SK-MEL-28 melanoma it was 41.7%.
Regarding `CNCc1cccc2c1OCCOCCN(C)C(=O)CN(C)S(=O)(=O)c1ccc(cc1)-c1cnc(N)c(n1)C(=O)N2`, the growth is 66.3% with HCT-15 colon; 11.6% with HT29 colon; -19.2% (active) in the experiment on SNB-75 CNS; 25.5% in the experiment on SNB-19 CNS; -62.3% (active) in the experiment with U251 CNS; 57.9% in the experiment on PC-3 prostate. Moreover, the growth was 55.4% in the experiment with SK-MEL-5 melanoma, 4.98% (active) in the experiment on UACC-62 melanoma, 10.3% in the experiment on LOX IMVI melanoma and -85.8% (active) with SK-MEL-28 melanoma.
Take `N#Cc1c(-c2cccc([N+](=O)[O-])c2)cc(-c2ccc(Nc3nc(Nc4ccc(F)cc4)nc(Nc4ccc(F)cc4)n3)cc2)nc1N`: the growth is 103% in the experiment on HCT-15 colon; 113% in the experiment with HT29 colon; 102% with SNB-75 CNS; 104% in the experiment on SNB-19 CNS; 110% with U251 CNS; 92% in the experiment on PC-3 prostate. For the same molecule, the growth is 84.4% in the experiment with SK-MEL-5 melanoma, 110% in the experiment with UACC-62 melanoma, 97.9% with LOX IMVI melanoma and 114% in the experiment on SK-MEL-28 melanoma.
Take `C/C(=N\Nc1nc(C)cs1)c1cc2ccccc2o1`: the growth with HCT-15 colon was 98.8%; in the experiment with HT29 colon, 103%; with SNB-75 CNS, 119%; with SNB-19 CNS, 96.4%; with U251 CNS, 94%; in the experiment on PC-3 prostate, 70.2%. Further, the growth in the experiment with SK-MEL-5 melanoma is 92%; in the experiment with UACC-62 melanoma, 85.5%; in the experiment on LOX IMVI melanoma, 85.8%; with SK-MEL-28 melanoma, 110%.
Take `COc1cc(C(=O)c2c(-c3ccccc3)oc3c(OC)cccc23)cc(OC)c1O`: the growth was 13.5% in the experiment on HCT-15 colon; 6.79% (active) in the experiment on HT29 colon; 22.2% with SNB-75 CNS; 25.8% with SNB-19 CNS; 18.8% with U251 CNS; 23.5% in the experiment on PC-3 prostate. Besides, the growth with SK-MEL-5 melanoma is 19.7%; in the experiment on UACC-62 melanoma, 39.3%; in the experiment with LOX IMVI melanoma, 16.1%; in the experiment on SK-MEL-28 melanoma, 62.7%.
